Growth data for seven compounds are collected here from PubChem BioAssay (NCI).

The panel holds about 83,000 compounds, 20% with a hit somewhere; the sample as a whole holds those more often.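 Percent growth is the endpoint: 0 to 100 indicates growth inhibition (40 means 60% inhibition), 0 means no net growth, and negative values indicate cell death.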 A number with no mark means an inactive call. The source made the active and inactive calls. The calls were made as follows: active = growth percent below 10; inactive = the rest.

Test systems include NCI-H23 lung; NCI-H226 lung; NCI-H322M lung; HOP-62 NSCLC; NCI-H460 lung; HOP-92 NSCLC; NCI-H522 lung; A549/ATCC NSCLC; 786-0 renal; COLO 205 colon; DU-145 prostate; K-562 leukemia; MALME-3M melanoma; RXF 393 renal; SF-268 CNS; SF-295 CNS; SF-539 CNS; UACC-257 melanoma; MDA-MB-231 breast.
Assay in all cases: NCI-60 one-dose screen, 48 h (100 = growth as untreated, 0 = no growth, -100 = all killed)
Settings in all cases: 10 µM unless noted

As to `COC1=CC(c2ccc[nH]2)=N/C1=C\c1[nH]c(C)c(C(=O)OCCn2cc(CCC[C@@H]3Cc4cc(O)ccc4C4CC[C@]5(C)[C@@H](O)CC[C@H]5C43)nn2)c1C` (stereo partly specified), the growth with NCI-H23 lung is 80.8%; in the test on NCI-H226 lung it was 85.7%; in the test on NCI-H322M lung, 82%; in the test on HOP-62 NSCLC, 88.6%; in the test with NCI-H460 lung, 53.3%; in the test with HOP-92 NSCLC, 67.8%. The growth is 92.1% in the test with NCI-H522 lung; 82.2% in the test with A549/ATCC NSCLC; 62.5% in the test on 786-0 renal; 80.5% with COLO 205 colon; 50.1% in the test with DU-145 prostate; 51.9% with K-562 leukemia. Further, the growth was 131% in the test with MALME-3M melanoma; 60.1% in the test on RXF 393 renal; 69.9% in the test with SF-268 CNS; 96.1% in the test with SF-295 CNS; 64.2% in the test with SF-539 CNS; 96.4% in the test on UACC-257 melanoma.

As for `COc1cc(C(=O)Nc2cc(O)c(CC=C(C)C)c(O)c2)cc2c1O[C@]1(C)CC[C@@H](O)C(C)(C)[C@H]1C2`, the growth was 38.7% in the test with NCI-H23 lung; 47.6% in the test with NCI-H226 lung; 66.4% in the test with NCI-H322M lung; 6.01% (active) in the test with HOP-62 NSCLC; 15.6% in the test on NCI-H460 lung; -5.08% (active) in the test with HOP-92 NSCLC. In addition, the growth in the test on NCI-H522 lung was 10%; in the test with A549/ATCC NSCLC it was 18.5%; in the test with 786-0 renal, -11.7% (active); in the test with COLO 205 colon, -11.8% (active); in the test on DU-145 prostate, 42%; in the test with MALME-3M melanoma, 58.6%. The growth in the test with MDA-MB-231 breast was 24.1%; in the test with RXF 393 renal it was -18.5% (active); with SF-268 CNS it was 39.5%; with SF-295 CNS, -52.1% (active); in the test with SF-539 CNS, -50.8% (active); with UACC-257 melanoma it was 27.2%.

On to `CCN(CC)CCOc1ccc(/C(=C(\C)c2ccc(F)c(OC)c2)c2ccc(Cl)cc2)cc1`, for which the growth with NCI-H23 lung is 25.6%; with NCI-H226 lung, 75.7%; in the test with NCI-H322M lung, 65.7%; with HOP-62 NSCLC it was -4.66% (active); in the test with NCI-H460 lung it was -54.2% (active); in the test with HOP-92 NSCLC, 20.4%. For the same compound, the growth is 26.9% in the test with NCI-H522 lung; 30.7% in the test with A549/ATCC NSCLC; -64.9% (active) in the test with 786-0 renal; -58.6% (active) in the test on COLO 205 colon; 41.3% in the test on DU-145 prostate; -7.49% (active) with K-562 leukemia. Besides, the growth in the test on MALME-3M melanoma was -81.6% (active); with MDA-MB-231 breast it was 27.9%; in the test with SF-268 CNS, 53%; with SF-295 CNS, -21.6% (active); in the test with SF-539 CNS, -68.3% (active); with UACC-257 melanoma it was 12.3%.

In the case of `COc1cc(NC(=O)c2cccc(-c3cc(=O)c4c(O)c(OC)c(OC)cc4o3)c2)cc(OC)c1OC`, the growth in the test with NCI-H23 lung is 34.9%; in the test with NCI-H226 lung, 7.69% (active); in the test on NCI-H322M lung, 74.4%; in the test with HOP-62 NSCLC, 11.7%; in the test on NCI-H460 lung, 53.8%; in the test with HOP-92 NSCLC, 56.1%. Also, the growth in the test on NCI-H522 lung was 41.2%; in the test with A549/ATCC NSCLC it was 40.5%; in the test with 786-0 renal, 66.3%; in the test with COLO 205 colon, 67.7%; in the test with DU-145 prostate, 57.3%; with K-562 leukemia, 54.5%. For the same compound, the growth was 51% in the test on MALME-3M melanoma; 75% in the test on RXF 393 renal; 61.9% with SF-268 CNS; 61.5% in the test on SF-295 CNS; 51.7% in the test on SF-539 CNS; 66.1% in the test with UACC-257 melanoma.

For `COc1cc2oc(-c3cccc(C(=O)Nc4ccc(C)cc4)c3)cc(=O)c2c(OC)c1OC`, the growth in the test with NCI-H23 lung is 44.6%; in the test on NCI-H226 lung, 62.5%; in the test on NCI-H322M lung, 51.1%; in the test with HOP-62 NSCLC it was 22.1%; in the test with NCI-H460 lung it was 24.9%; with HOP-92 NSCLC it was 22%. Besides, the growth in the test with NCI-H522 lung is 6.72% (active); with A549/ATCC NSCLC, 33.8%; with 786-0 renal, 22.1%; in the test on COLO 205 colon, 1.73% (active); in the test with DU-145 prostate it was 48.2%; with K-562 leukemia, 28%. Also, the growth with MALME-3M melanoma was 27.3%; with RXF 393 renal it was -7.43% (active); in the test with SF-268 CNS it was 57.7%; in the test on SF-295 CNS it was -47% (active); in the test with SF-539 CNS, 45.8%; in the test on UACC-257 melanoma, 29.9%.

`CCCCNC(=O)c1cc(NCc2cc(O)ccc2O)ccc1O`: the growth in the test on NCI-H23 lung was 93.4%; in the test with NCI-H226 lung it was 106%; in the test on NCI-H322M lung, 91.3%; with HOP-62 NSCLC, 84.4%; in the test on NCI-H460 lung, 106%; with HOP-92 NSCLC, 67.7%. Further, the growth was -55.7% (active) with NCI-H522 lung; 77.1% with A549/ATCC NSCLC; 80.4% with 786-0 renal; 108% in the test with COLO 205 colon; 99.7% in the test on DU-145 prostate; 108% in the test on MALME-3M melanoma. Also, the growth with MDA-MB-231 breast is 84%; with RXF 393 renal, 83.7%; with SF-268 CNS it was 84.1%; with SF-295 CNS, 101%; with SF-539 CNS, 62.2%; in the test with UACC-257 melanoma, 68.9%.

For the compound `COc1ccc(NC(=O)c2cccc(-c3cc(=O)c4c(O)c(OC)c(OC)cc4o3)c2)cc1`, the growth is 91.3% in the test with NCI-H23 lung; 91.9% in the test on NCI-H226 lung; 99.5% in the test on NCI-H322M lung; 72.2% in the test with HOP-62 NSCLC; 92.7% in the test on NCI-H460 lung; 23.6% in the test on HOP-92 NSCLC. The growth in the test on NCI-H522 lung was 79.4%; in the test with A549/ATCC NSCLC, 81.3%; with 786-0 renal it was 43%; in the test with COLO 205 colon it was 97.6%; in the test with DU-145 prostate it was 96.9%; in the test on K-562 leukemia, 91.8%. Further, the growth in the test with MALME-3M melanoma was 80.6%; in the test with RXF 393 renal it was 92%; in the test on SF-268 CNS, 54.6%; in the test on SF-295 CNS it was 104%; in the test with SF-539 CNS, 56.1%; in the test with UACC-257 melanoma, 79.2%.
